# From PubChem BioAssay (NCATS)
# Values joined by “and” are separate entries in the source; they are usually repeats but may differ in a detail not shown here. Identical values can stand only once. Results filed as inconclusive are left out. Where a call stands in place of a potency, no number is given. Active and inactive are the calls of the source. Unless noted, calls follow the shape of the dose curve; as a rule, active = well fitted curve in the direction sought with a large enough effect; inconclusive = small, poorly fitted or top-dose-only effect, or another doubt; inactive = no such curve, though single readings can be large; an effect the other way counts as inactive or inconclusive.
# What was measured:
# [1] = molecular target: Guanine nucleotide-binding protein G(i) subunit alpha-1 (Homo sapiens) (UniProt P63096); assay: qHTS Assay for Inhibitors of RGS12 GoLoco Motif Activity (Green Fluorophore) (AID 879);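 also: negative values mean loss of peptide binding seen as reduced polarization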
# Chain of Guanine nucleotide-binding protein G(i) subunit alpha-1 (Homo sapiens) (P63096 whole entry, looked up): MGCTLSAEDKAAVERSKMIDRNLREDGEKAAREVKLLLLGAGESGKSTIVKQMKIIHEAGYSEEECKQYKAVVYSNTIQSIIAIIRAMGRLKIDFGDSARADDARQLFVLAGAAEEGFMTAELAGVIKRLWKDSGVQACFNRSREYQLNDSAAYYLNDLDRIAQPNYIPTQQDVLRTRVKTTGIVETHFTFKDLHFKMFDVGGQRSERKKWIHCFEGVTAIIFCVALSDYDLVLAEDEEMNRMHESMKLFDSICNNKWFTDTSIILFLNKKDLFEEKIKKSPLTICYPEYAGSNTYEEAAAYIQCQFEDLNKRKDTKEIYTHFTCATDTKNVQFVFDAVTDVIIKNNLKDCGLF
# Outline: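 A drop in FITC polarization marked displacement of the FITC-tagged RGS12 GoLoco peptide (10 nM) from Gαi1 (50 nM). Compounds were incubated 10 min at room temperature in Tris pH 7.5 buffer containing 150 mM NaCl, 0.1 mM GDP and 0.05% NP40; unlabeled peptide titration served as control.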
# [2] = molecular target: Cytochrome P450 2C9 (Homo sapiens) (UniProt P11712); assay: qHTS Assay for Inhibitors and Substrates of Cytochrome P450 2C9 (AID 883); also: nearly all actives have a fitted effect of over 60% in size; also: potency is read from the fitted curve at half-maximal effect
# Chain of Cytochrome P450 2C9 (Homo sapiens) (P11712 whole entry, looked up): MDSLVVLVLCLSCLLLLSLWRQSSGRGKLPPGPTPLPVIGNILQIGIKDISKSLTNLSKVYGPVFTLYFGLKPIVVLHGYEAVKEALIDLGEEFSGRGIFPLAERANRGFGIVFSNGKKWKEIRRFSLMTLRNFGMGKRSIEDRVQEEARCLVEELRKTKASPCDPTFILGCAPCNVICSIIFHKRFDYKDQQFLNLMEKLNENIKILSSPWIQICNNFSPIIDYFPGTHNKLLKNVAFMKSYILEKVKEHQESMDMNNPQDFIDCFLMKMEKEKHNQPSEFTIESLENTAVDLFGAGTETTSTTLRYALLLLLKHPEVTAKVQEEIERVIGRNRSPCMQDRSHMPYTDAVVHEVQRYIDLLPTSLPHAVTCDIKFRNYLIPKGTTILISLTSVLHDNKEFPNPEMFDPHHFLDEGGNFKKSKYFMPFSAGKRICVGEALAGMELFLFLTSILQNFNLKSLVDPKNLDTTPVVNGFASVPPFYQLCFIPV
# Outline: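 Inhibition of CYP2C9 is scored as loss of luminescence, with 57uM sulphaphenazole defining 100% inhibition. Substrate Luciferin-H is used at 100uM, equal to its KM; enzyme at 10nM in 25mM KPO4, 60 min at 37C with NADPH regeneration.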
# [3] = molecular target: Cytochrome P450 2C19 (Homo sapiens) (UniProt P33261); assay: qHTS Assay for Inhibitors and Substrates of Cytochrome P450 2C19 (AID 899); also: nearly all actives have a fitted effect of over 60% in size; also: potency is read from the fitted curve at half-maximal effect
# Chain of Cytochrome P450 2C19 (Homo sapiens) (P33261 whole entry, looked up): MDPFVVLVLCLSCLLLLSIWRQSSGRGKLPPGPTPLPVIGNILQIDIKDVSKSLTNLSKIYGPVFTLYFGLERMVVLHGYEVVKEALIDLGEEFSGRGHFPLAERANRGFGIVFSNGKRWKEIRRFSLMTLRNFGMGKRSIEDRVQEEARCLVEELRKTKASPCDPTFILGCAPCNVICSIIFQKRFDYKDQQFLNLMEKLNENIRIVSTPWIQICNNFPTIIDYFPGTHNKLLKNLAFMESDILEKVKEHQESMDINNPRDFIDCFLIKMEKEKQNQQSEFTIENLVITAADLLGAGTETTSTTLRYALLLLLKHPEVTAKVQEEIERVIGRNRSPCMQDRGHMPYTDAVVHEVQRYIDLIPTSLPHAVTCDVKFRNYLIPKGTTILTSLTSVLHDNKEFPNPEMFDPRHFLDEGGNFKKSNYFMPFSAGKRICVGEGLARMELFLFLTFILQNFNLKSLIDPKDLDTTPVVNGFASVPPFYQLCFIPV
# Outline: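 5nM enzyme + 10uM Luciferin-H EGE (=KM), 50mM KPO4; cpd pin-transferred, 10 min 37C; NADPH regen, 60 min 37C; stopped w/ luciferin detection reagent, 20 min; luminescence. Normalized to 57uM ketoconazole (AC100).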
# [4] = qHTS Assay for Identification of Small Molecule Agonists for Thrombopoietin (TPO) Signaling Pathway (AID 917)
# Outline: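 Human TPO receptor–transfected Ba/F3 cells (murine, IL-3-dependent) in IL-3-deficient medium; compounds plus TPO at EC50, 26 pM final; 24 hrs, 37 C; GpIIb-luciferase luminescence after 10 min RT detection.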
# [5] = Cellular Toxicity (caspase-3) H-4-II-E (AID 663);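 also: cells exposed to compound for 16 hr before readout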
# Outline: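 Caspase 3/7 activation measured by luminescent aminoluciferin substrate cleavage after 16 hr compound treatment of H-4-II-E cells in complete medium. Increase normalized between DMSO (basal) and 100 uM tamoxifen (100%); Hill-equation AC50 from concentration-response.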
# [6] = Cellular Toxicity (caspase-3) Hek293 (AID 664);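 also: cells exposed to compound for 16 h at 37 °C before readout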
# Outline: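 qHTS, HEK293 (human embryonic kidney), 16 h cpd exposure in complete medium. Caspase-3/7 activation = luminescence increase; normalized to DMSO/100 uM tamoxifen; Hill-fit AC50.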
# [7] = Cellular Toxicity (caspase-3) N2a (AID 665);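 also: compound exposure lasted 16 h at 37 °C before readout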
# Outline: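 Caspase-3/7 activation, measured as increased luminescence from aminoluciferin release, is quantified in mouse N2a cells exposed to compounds for 16 h. Values are normalized to DMSO and 10 uM staurosporine, with AC50 derived by Hill modelling.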
# [8] = Cellular Toxicity (caspase-3) NIH 3T3 (AID 666)
# Outline: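 Cells were plated at 1000 per well and incubated 5 hr at 37°C, then compound was added for 16 hr. Caspase-Glo 3/7 reagent followed for 20 min at room temperature before luminescence was read.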
# [9] = Cellular Toxicity (caspase-3) Renal Proximal Tubule (AID 667);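 also: cells exposed to compound for 16 hours at 37 °C before detection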
# Outline: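 Caspase-Glo 3/7 read-out, rat primary kidney proximal tubule cells. Compound exposure 16 h, 37 °C; detection after 1 h at RT. Activity scaled to DMSO and 10 uM staurosporine.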
# [10] = molecular target: Cytochrome P450 3A4 (Homo sapiens) (UniProt P08684); assay: qHTS Assay for Inhibitors and Substrates of Cytochrome P450 3A4 (AID 884); also: series mostly up to about 57 µM; nearly all actives have a fitted effect of over 50% in size
# Chain of Cytochrome P450 3A4 (Homo sapiens) (P08684 whole entry, looked up): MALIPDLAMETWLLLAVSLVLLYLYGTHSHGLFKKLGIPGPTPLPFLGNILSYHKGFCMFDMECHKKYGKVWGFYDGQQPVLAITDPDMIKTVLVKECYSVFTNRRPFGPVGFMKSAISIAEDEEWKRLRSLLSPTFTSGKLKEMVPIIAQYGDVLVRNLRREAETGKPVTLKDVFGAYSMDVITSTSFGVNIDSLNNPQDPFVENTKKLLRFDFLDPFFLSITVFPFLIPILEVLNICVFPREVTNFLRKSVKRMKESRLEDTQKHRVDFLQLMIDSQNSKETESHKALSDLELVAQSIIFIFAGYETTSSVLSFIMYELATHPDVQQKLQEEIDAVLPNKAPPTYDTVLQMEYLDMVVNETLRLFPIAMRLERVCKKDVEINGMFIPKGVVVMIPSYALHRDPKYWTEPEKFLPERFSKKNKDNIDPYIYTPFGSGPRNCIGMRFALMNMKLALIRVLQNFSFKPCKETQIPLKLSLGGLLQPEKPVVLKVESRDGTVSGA
# Outline: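 Luminescent readout of luciferin produced by CYP3A4 (20 nM) dealkylation of Luciferin-PPXE, 25 uM (its KM). NADPH-driven reaction ran 60 min at RT after 10 min compound preincubation; data scaled to 57 uM ketoconazole as 100% inhibition.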
# [11] = molecular target: Cytochrome P450 2D6 (Homo sapiens) (UniProt P10635); assay: qHTS Assay for Inhibitors and Substrates of Cytochrome P450 2D6 (AID 891); also: nearly all actives have a fitted effect of over 60% in size; also: potency is read from the fitted curve at half-maximal effect
# Chain of Cytochrome P450 2D6 (Homo sapiens) (P10635 whole entry, looked up): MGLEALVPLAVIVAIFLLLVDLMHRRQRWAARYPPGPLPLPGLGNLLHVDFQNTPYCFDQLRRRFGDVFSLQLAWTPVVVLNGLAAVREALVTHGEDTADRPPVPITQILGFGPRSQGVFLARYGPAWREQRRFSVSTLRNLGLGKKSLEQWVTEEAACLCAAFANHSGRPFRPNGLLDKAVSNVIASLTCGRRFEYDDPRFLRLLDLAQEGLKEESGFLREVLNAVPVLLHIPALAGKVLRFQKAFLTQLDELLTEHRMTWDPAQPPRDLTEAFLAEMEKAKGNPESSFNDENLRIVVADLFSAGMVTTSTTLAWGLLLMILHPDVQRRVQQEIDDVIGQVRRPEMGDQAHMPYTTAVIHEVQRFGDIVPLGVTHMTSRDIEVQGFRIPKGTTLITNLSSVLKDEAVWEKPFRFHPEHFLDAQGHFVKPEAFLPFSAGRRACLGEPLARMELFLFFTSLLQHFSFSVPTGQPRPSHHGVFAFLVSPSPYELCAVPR
# Outline: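 Luminescent read-out of luciferin formed by 5 nM human CYP2D6 demethylating 30 uM Luciferin-ME EGE (Km level) over 60 min at room temperature after NADPH regeneration addition. Data normalized to full inhibition by 1.43 uM quinidine.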
# [12] = Confirmation and Secondary Assay for Modulators of Hemoglobin Beta Chain Splicing at IVS2 654 locus (AID 910);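 also: HeLa cells stably carrying EGFP split by mutant beta-globin IVS2-654 intron; per-well total GFP intensity by laser scanning cytometry after 2-day treatment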
# Outline: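 Readout: per-well total peak green fluorescence (488 nm ex, 500–520 nm em) from objects 5–250 µm, reflecting correct splicing of an EGFP-654 reporter. Compounds were applied for 2 days at 37 °C to overnight-plated HeLa EGFP-654 cells; controls were DMSO and 500 nM IVS2-654 PNA.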
# [13] = Cell Viability - LYMP2-001 (AID 921);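 also: series mostly up to about 92 µM; cells exposed to compound for 24 h at 37 °C; nearly all actives have a fitted effect of over 70% in size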
# Outline: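 A lymphoblastoid cell line of human origin was treated with library compounds across a concentration series for 24 hours, and viable cell number was estimated from ATP-driven luciferase light output. Hill modeling gave AC50.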
# [14] = Confirmation and Secondary Assay for Modulators of Hemoglobin Beta Chain Splicing at IVS2 705 locus (AID 930);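 also: HeLa cells stably expressing the EGFP-705 splicing reporter; GFP fluorescence per well restored by corrected splicing of the IVS2-705 intron in EGFP; series mostly up to about 46 µM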
# Outline: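 Assay measures total GFP intensity per well in HeLa EGFP-705 cells after 2 days with compound; mis-splicing normally truncates EGFP, so fluorescence indicates corrected splicing.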
# [15] = molecular target: Cytochrome P450 3A4 (Homo sapiens) (UniProt P08684); assay: qHTS Assay for Activators of Cytochrome P450 3A4 (AID 885); also: nearly all actives have a fitted effect of over 65% in size
# Outline: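 Human CYP3A4 dealkylates Luciferin-PPXE to luciferin, which luciferase detection converts to light. Substrate was at its KM (25uM), buffer 200mM KPO4, reaction 60 min at RT.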
# [16] = qHTS Assay for Identification of Small Molecule Antagonists for NFkB Signaling Pathway (AID 895; active = well fitted inhibition curve with a large enough effect in the signal ratio, with a control signal flat, not every such curve was filed as active; the % refers to the signal ratio; also: potency is read from the fitted curve at half-maximal effect)
# Outline: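 Beta-lactamase reporter read-out (460 and 530 nm emission ratio, 405 nm excitation, 2 hrs substrate loading RT) after 5 hr stimulation with 10 pM TNF alpha in compound-treated NFkB-bla ME-180 cells in low-serum medium.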
# [17] = molecular target: Muscarinic acetylcholine receptor M1 (Rattus norvegicus) (UniProt P08482); assay: qHTS Assay for Antagonists of Acetylcholine Muscarinic M1 Receptor: Measurement of IP-One Response (AID 944); also: nearly all actives have a fitted effect of over 75% in size; also: potency is read from the fitted curve at half-maximal effect
# Chain of Muscarinic acetylcholine receptor M1 (Rattus norvegicus) (P08482 whole entry, looked up): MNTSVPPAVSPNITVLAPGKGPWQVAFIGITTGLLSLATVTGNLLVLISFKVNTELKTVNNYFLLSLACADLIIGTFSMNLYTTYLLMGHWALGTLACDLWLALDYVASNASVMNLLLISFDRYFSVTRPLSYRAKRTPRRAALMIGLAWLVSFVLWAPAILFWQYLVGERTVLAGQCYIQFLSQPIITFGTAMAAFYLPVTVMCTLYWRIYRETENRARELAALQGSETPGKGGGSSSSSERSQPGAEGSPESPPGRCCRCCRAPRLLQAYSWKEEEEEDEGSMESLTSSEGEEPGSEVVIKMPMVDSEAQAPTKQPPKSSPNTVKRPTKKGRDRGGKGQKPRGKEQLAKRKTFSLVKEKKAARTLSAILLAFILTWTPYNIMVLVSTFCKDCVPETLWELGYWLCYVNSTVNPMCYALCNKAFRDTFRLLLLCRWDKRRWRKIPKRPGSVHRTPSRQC
# Outline: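 Antagonist mode with rat M1 receptor transfected into CHO cells. Compound is added first for 10 min, carbachol at its EC80 follows for 30 min, and lysis reagents then allow TR-FRET detection of accumulated IP1.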
# [18] = molecular target: Muscarinic acetylcholine receptor M1 (Rattus norvegicus) (UniProt P08482); assay: qHTS Assay for Antagonists of Acetylcholine Muscarinic M1 Receptor: Kinetic Measurement of Intracellular Calcium Response (AID 943); also: potency is read from the fitted curve at half-maximal effect; nearly all actives have a fitted effect of over 75% in size
# Outline: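 Antagonism is measured as inhibition of the carbachol-evoked calcium rise in CHO cells transfected with rat M1. Cells are dye-loaded, exposed to compound for 10 min, then stimulated with 100 nM carbachol (EC80).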
smiles,measurement,setting,value
Clc1cccc(Cl)c1NC1=NCCN1,outcome,[1],inactive
same,Potency,[2],7.94 µM (active)
same,Potency,[3],5.01 µM (active)
same,outcome,[4],inactive
NC(=O)c1cnccn1,outcome,[5],inactive
same,outcome,[6],inactive
same,outcome,[7],inactive
same,outcome,[8],inactive
same,outcome,[9],inactive
same,outcome,[1],inactive
same,Potency,[2],inactive
same,Potency,[10],inactive
same,Potency,[11],inactive
same,Potency,[3],inactive
same,Potency,[12],inactive
same,outcome,[4],inactive
same,Potency,[13],inactive
same,Potency,[14],inactive
Nc1ccc(S(=O)(=O)Nc2ccnn2-c2ccccc2)cc1,outcome,[1],inactive
same,outcome,[15],inactive
same,Potency,[16],7.08 µM (active)
same,Potency,[3],inactive
same,Potency,[12],inactive
same,Potency,[14],inactive
same,Potency,[17],inactive
CCOC(=O)C1=C[C@@]2(CC)CCCN3CCc4c(n1c1ccccc41)[C@H]32,outcome,[1],inactive
same,Potency,[2],inactive
same,outcome,[15],inactive
same,Potency,[11],39.8 µM (active) and 6.31 µM (active)
same,Potency,[3],inactive
same,outcome,[4],inactive
same,Potency,[17],inactive
NNCCc1ccccc1,outcome,[1],inactive
same,outcome,[15],inactive
same,Potency,[11],6.31 µM (active) and 2.51 µM (active)
same,Potency,[3],794 nM (active) and 316 nM (active)
same,Potency,[12],inactive
same,outcome,[4],inactive
same,Potency,[14],inactive
NC[C@H](O)c1ccc(O)c(O)c1,outcome,[1],inactive
OC(CN1CCC(Cc2ccc(F)cc2)CC1)c1ccc(Cl)cc1 (centres undefined),outcome,[1],inactive
same,Potency,[10],inactive
same,Potency,[18],0.398 µM (active)
same,Potency,[17],7.94 µM (active)
